# According to the supplement of paper PMC6555819:
# Assays:
# Experiment in all cases: PBM binding z-score (relative to random genomic background probes); higher = stronger binding; sequences stand for … in GC…GCGATTGACAGCGTAGAATGAAGG
# [1] = tested on: FXR:RXRa (NR concentration 270 nM, RXRa partner concentration 90 nM)
# Procedure, shortened: (§1)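 On custom Agilent 4×180K arrays, double-stranded probes with 34-nt variable regions carried direct-repeat seeds, single-nucleotide variants, half-site ablations or random human genomic background. Ligand-free nuclear receptor dimers were applied for 1 h, and binding was read with antibodies against each partner (one per run). Binding z-scores come from regression-normalized fluorescence, with the random background probes as reference.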
# [2] = tested on: LXRa:RXRa (NR concentration 270 nM, RXRa partner concentration 90 nM)
# Procedure, shortened: as §1
# [3] = tested on: LXRa homodimer (NR concentration 270 nM)
# Procedure, shortened: as §1
# [4] = tested on: LXRb:RXRa (NR concentration 270 nM, RXRa partner concentration 90 nM)
# Procedure, shortened: as §1
# [5] = tested on: LXRb homodimer (NR concentration 270 nM)
# Procedure, shortened: as §1
# [6] = tested on: PPARa:RXRa (NR concentration 270 nM, RXRa partner concentration 90 nM)
# Procedure, shortened: as §1
# [7] = tested on: PPARg:RXRa (NR concentration 180 nM, RXRa partner concentration 90 nM)
# Procedure, shortened: as §1
# [8] = tested on: PPARg:RXRa 270nM:90nM, anti-RXR (NR concentration 270 nM, RXRa partner concentration 90 nM)
# Procedure, shortened: as §1
# [9] = tested on: PPARg:RXRa 30nM:10nM, anti-RXR (NR concentration 30 nM, RXRa partner concentration 10 nM)
# Procedure, shortened: as §1
# [10] = tested on: PPARg:RXRa 90nM:30nM, anti-RXR (NR concentration 90 nM, RXRa partner concentration 30 nM)
# Procedure, shortened: as §1
# [11] = tested on: PPARg:RXRa DBDmut IVT, anti-RXR (DBD mutation: RXRa K156A/R161A, NR concentration 270 nM, RXRa partner concentration 90 nM)
# Procedure, shortened: as §1
# [12] = tested on: PPARg:RXRa IVT, anti-PPARg (NR concentration 270 nM, RXRa partner concentration 90 nM)
# Procedure, shortened: as §1
# [13] = tested on: PPARg DBDmut:RXRa IVT, anti-PPARg (DBD mutation: PPARg1 K132A/R137A, NR concentration 270 nM, RXRa partner concentration 90 nM)
# Procedure, shortened: as §1
# [14] = tested on: PPARg DBDmut IVT, anti-PPARg (DBD mutation: PPARg1 K132A/R137A, NR concentration 270 nM)
# Procedure, shortened: as §1
# [15] = tested on: PPARg homodimer (NR concentration 180 nM)
# Procedure, shortened: as §1
# [16] = tested on: PXR:RXRa (NR concentration 270 nM, RXRa partner concentration 90 nM)
# Procedure, shortened: as §1
# [17] = tested on: PXR homodimer (NR concentration 270 nM)
# Procedure, shortened: as §1
# [18] = tested on: RARa:RXR (NR concentration 270 nM, RXRa partner concentration 90 nM)
# Procedure, shortened: as §1
# [19] = tested on: RARa homodimer (NR concentration 270 nM)
# Procedure, shortened: as §1
# [20] = tested on: RARb:RXRa (NR concentration 270 nM, RXRa partner concentration 90 nM)
# Procedure, shortened: as §1
Sequence,PBM binding z-score [1],PBM binding z-score [2],PBM binding z-score [3],PBM binding z-score [4],PBM binding z-score [5],PBM binding z-score [6],PBM binding z-score [7],PBM binding z-score [8],PBM binding z-score [9],PBM binding z-score [10],PBM binding z-score [11],PBM binding z-score [12],PBM binding z-score [13],PBM binding z-score [14],PBM binding z-score [15],PBM binding z-score [16],PBM binding z-score [17],PBM binding z-score [18],PBM binding z-score [19],PBM binding z-score [20]
GCAACGAGGGCAAAGTTGATAGCATCTGTCGACG,1.14,1.01,-0.469,0.805,-0.643,3.7,5.92,6.03,4.83,6.51,2.74,3.19,0.065,-0.728,0.234,1.18,-0.438,1.53,-0.122,2.34
CCTTACGGGTCACTCCAGGTTATAGTATCGGAGT,4.76,7.84,2.33,5.52,0.0567,4.62,3.5,3.93,1.33,2.85,2.7,3.52,0.75,0.31,1.56,4.94,0.228,3.64,0.304,3.8
TCATATAGGTAAAGGTGAAAGCCGAACGATATGA,0.132,1.05,-0.406,1.09,-0.488,3.13,3.82,4.43,4.34,4.51,3.94,4.09,1.05,1.68,1.25,0.502,-0.307,1.44,-0.251,1.83
ATCTCGAGGTAAAGATAGTTCAGTGAATGCAAAT,0.198,5.34,0.132,1.62,0.118,0.727,0.145,0.25,0.14,0.23,-0.0258,0.54,0.0992,0.266,0.0262,2.22,0.66,0.499,-0.0875,0.896
CCTAGTTGGTCAAGGTCACACTCGCTATAGGTAC,3.95,3.53,2.41,3.43,0.997,3.86,2.85,3.32,1.24,2.41,2.46,3.35,0.792,0.878,3.44,3.95,2.21,4.18,2.57,3.85
TAGCGTAGGTCAGATCGGGCCAGTATACGCTATA,2.62,1.36,-0.421,0.809,-0.55,1.99,0.602,0.725,0.0137,0.225,-0.503,0.617,-0.164,-0.912,-0.143,1.48,-0.976,1.23,-1.14,3.07
ACAGACAGGTGAGCGAAGGTAACTCAGCTGGACG,-0.11,-0.471,-0.638,-0.645,-0.759,0.0839,0.737,-0.0383,-0.389,0.269,0.465,0.783,0.567,-0.608,-0.706,-0.51,-0.963,0.056,-0.65,0.608
ACTACCAGGCCAAGTTTGGGTCACTCAAACAAAG,0.642,0.276,0.197,1.05,0.0374,1.58,0.43,0.598,-0.29,0.255,1.12,2.04,0.0556,-0.292,0.797,0.921,0.121,1.45,0.491,2
TCATATAGGTAAACAGGTAAAAGTCCGTAAGTTA,1.11,1.14,0.519,0.863,0.214,1.98,2.49,3.29,4.26,3.85,4.45,3.81,1.35,1.75,0.996,0.894,0.723,1.14,1.5,0.628
AATACAGGGTCATCGTAGGCCAGGGTACGCACAG,7.02,6.11,2.59,4.52,1.33,5.71,6.91,6.06,2.54,4.9,2.56,4.25,1.78,1.18,4.25,4.84,0.528,5.17,1.22,4.32
AAAACAGGGTCACTAGGCCAGAGTAGGTACGAAT,6.63,4.02,-0.0117,4,0.509,6.07,8.29,7.23,4.36,6.34,5.29,6.57,2.03,1.25,2.68,3.58,0.329,4.8,1.21,4.18
TCTGCTAGGTCAACGATGGTCAGCTACTCTGCTA,3.16,2.86,-0.273,1.48,-0.302,3.3,2.4,3.05,1.62,2.47,4.3,4.17,-0.186,-0.6,0.254,1.42,-0.802,1.93,-0.564,4.14
TCTATTAGATGATTAGGGCAACCGAAACAGCGGA,0.507,0.432,0.054,0.49,0.329,0.871,0.674,1.88,3.31,2.68,2.02,1.09,0.897,0.561,0.156,0.4,-0.123,0.416,0.326,0.703
TAGCCTAGATCAGATCGGGCCAGTATACGCTATA,-0.847,-1.11,-0.829,-1.18,-1.2,-1.18,0.218,-0.582,-0.499,-0.448,-0.0973,0.607,-0.736,-0.528,-1.3,-0.794,-1.1,-0.901,-1.23,-1.19
